Conditions in all cases: treatment time: 24 h
Assay [1] deals with WPMY1-TP53BP1-CLTA. As to the kind of experiment: lowest phenotypically active concentration; higher = less potent. The method, boiled down:
(§1)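 Phenotypic activity depended on meeting both a deviation and a reproducibility criterion. The fifteen gene-edited A549, HepG2 and WPMY1 reporter lines were treated at 0.3, 1, 3 or 9 µM for 24 h, four wells each, then imaged live with features normalised to solvent control wells. Deviation required ≥3 of 4 wells past the 95th percentile of control Euclidean distances, and reproducibility a median replicate Pearson correlation above the 95th percentile of non-replicates.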

For a further assay, the system named is A549-CANX-COX4. As to the kind of experiment: phenotypically active (imaging signature differs from DMSO and reproducible) at any of 0.3-9 uM (binary (1 = active, 0 = inactive)); higher = active. The method, boiled down:
as §1

For a further assay, the system named is A549-TP53BP1-CLTA. Described as above. The method, boiled down: as §1
The subject of the next assay is HepG2-ACTB-RAB5A. The assay is described as above. The method, boiled down:
as §1

Another assay relates to HepG2-CANX-COX4. The description is as above. The essentials:
as §1

Another assay deals with HepG2-GM130-SQSTM1. Described as above. The method, boiled down:
as §1

The next assay relates to HepG2-TP53BP1-CLTA. The description is as above. The essentials:
as §1

The subject of the next assay is HepG2-TUBA1B-RELA. The assay is described as above. The essentials:
as §1

Assay [2] relates to WPMY1-ACTB-RAB5A. The assay is described as above. The method, boiled down:
as §1

Assay [3] relates to WPMY1-CANX-COX4. The assay is described as above. The essentials: as §1
The test system of assay [4] is WPMY1-GM130-SQSTM1. Described as above. The essentials: as §1
Assay [5] has as its system WPMY1-TP53BP1-CLTA. Described as above. The essentials: as §1
Assay [6] concerns WPMY1-TUBA1B-RELA. The assay is described as above. The essentials:
as §1

The subject of assay [7] is WPMY1-CANX-COX4. The assay is described as follows: lowest phenotypically active concentration; higher = less potent. The essentials:
as §1

Assay [8] has as its system WPMY1-GM130-SQSTM1. Described as above. The method, boiled down:
as §1

In assay [9] the test system is WPMY1-ACTB-RAB5A. Described as above. The essentials:
as §1

Assay [10] concerns WPMY1-TUBA1B-RELA. The description is as above. The method, boiled down:
as §1

The structures appear in SMILES notation. A value given as a limit tells only on which side of the number the result lay.

`O=c1[nH]cc(F)c(=O)[nH]1` [5-Fluorouracil]: the “lowest phenotypically active concentration” value in the assay on WPMY1-TP53BP1-CLTA [1] came to 9 µM. Also, the phenotypically active in the assay on A549-CANX-COX4, in the assay with A549-TP53BP1-CLTA, in the assay with HepG2-ACTB-RAB5A, in the assay with HepG2-CANX-COX4, with HepG2-GM130-SQSTM1 and in the assay on HepG2-TP53BP1-CLTA was 1 (active) throughout. Moreover, the phenotypically active is 1 (active) with HepG2-TUBA1B-RELA; 0 (inactive) in the assay with WPMY1-ACTB-RAB5A [2]; 0 (inactive) in the assay on WPMY1-CANX-COX4 [3]; 0 (inactive) in the assay with WPMY1-GM130-SQSTM1 [4]; 1 (active) in the assay with WPMY1-TP53BP1-CLTA [5]; 0 (inactive) with WPMY1-TUBA1B-RELA [6].
As to `OC(CCN1CCCCC1)(c1ccccc1)C1CCCCC1` (stereo not drawn) [trihexyphenidyl], the phenotypically active in the assay with A549-CANX-COX4, with A549-TP53BP1-CLTA, in the assay on HepG2-ACTB-RAB5A, in the assay with HepG2-CANX-COX4, with HepG2-GM130-SQSTM1 and with HepG2-TP53BP1-CLTA was 0 (inactive) throughout. For the same molecule, the phenotypically active in the assay with HepG2-TUBA1B-RELA, in the assay on WPMY1-ACTB-RAB5A [2], in the assay on WPMY1-CANX-COX4 [3], in the assay on WPMY1-GM130-SQSTM1 [4], with WPMY1-TP53BP1-CLTA [5] and with WPMY1-TUBA1B-RELA [6] was 0 (inactive) in each case.
As for `Cc1ccc(S(=O)(=O)/C=C/C#N)cc1`, the “lowest phenotypically active concentration” value in the assay with WPMY1-CANX-COX4 [7] and in the assay on WPMY1-GM130-SQSTM1 [8] was 9 µM in each case. The phenotypically active in the assay with A549-CANX-COX4, with A549-TP53BP1-CLTA, in the assay on HepG2-ACTB-RAB5A, with HepG2-CANX-COX4, in the assay with HepG2-GM130-SQSTM1 and with HepG2-TP53BP1-CLTA was 0 (inactive) each time. The phenotypically active with HepG2-TUBA1B-RELA was 0 (inactive); in the assay with WPMY1-ACTB-RAB5A [2] it was 0 (inactive); with WPMY1-CANX-COX4 [3], 1 (active); with WPMY1-GM130-SQSTM1 [4], 1 (active); with WPMY1-TP53BP1-CLTA [5], 0 (inactive); with WPMY1-TUBA1B-RELA [6], 0 (inactive).
As to `C/C(=C/c1ccc(C(=O)O)cc1)c1ccc2c(c1)C(C)(C)CCC2(C)C`, the figures for the “lowest phenotypically active concentration” value in the assay with WPMY1-CANX-COX4 [7], in the assay with WPMY1-GM130-SQSTM1 [8] and in the assay on WPMY1-TP53BP1-CLTA [1] were 9 µM, 3 µM and 3 µM, respectively. The phenotypically active in the assay on A549-CANX-COX4, in the assay on A549-TP53BP1-CLTA, in the assay with HepG2-ACTB-RAB5A, in the assay on HepG2-CANX-COX4, in the assay on HepG2-GM130-SQSTM1 and with HepG2-TP53BP1-CLTA was 0 (inactive) in each case. In addition, the phenotypically active with HepG2-TUBA1B-RELA is 0 (inactive); in the assay on WPMY1-ACTB-RAB5A [2], 0 (inactive); in the assay with WPMY1-CANX-COX4 [3], 1 (active); in the assay on WPMY1-GM130-SQSTM1 [4] it was 1 (active); in the assay on WPMY1-TP53BP1-CLTA [5], 1 (active); in the assay with WPMY1-TUBA1B-RELA [6] it was 0 (inactive).
In the case of `OCc1ccccc1O[C@@H]1O[C@H](CO)[C@@H](O)[C@H](O)[C@H]1O` [Salicin], the phenotypically active in the assay on A549-CANX-COX4, in the assay with A549-TP53BP1-CLTA, in the assay with HepG2-ACTB-RAB5A, in the assay on HepG2-CANX-COX4, in the assay on HepG2-GM130-SQSTM1 and in the assay on HepG2-TP53BP1-CLTA was 0 (inactive) throughout. Besides, the phenotypically active in the assay on HepG2-TUBA1B-RELA, with WPMY1-ACTB-RAB5A [2], in the assay on WPMY1-CANX-COX4 [3], in the assay on WPMY1-GM130-SQSTM1 [4], with WPMY1-TP53BP1-CLTA [5] and in the assay on WPMY1-TUBA1B-RELA [6] was 0 (inactive) in each case.
Turning to `COc1cc([C@@H]2c3cc4c(cc3[C@@H](O[C@@H]3O[C@@H]5CO[C@@H](C)O[C@H]5[C@H](O)[C@H]3O)[C@H]3COC(=O)[C@H]23)OCO4)cc(OC)c1O` [etoposide], the “lowest phenotypically active concentration” value in the assay on WPMY1-ACTB-RAB5A [9] was 1 µM; in the assay on WPMY1-CANX-COX4 [7] it was 1 µM; with WPMY1-GM130-SQSTM1 [8], 1 µM; in the assay on WPMY1-TP53BP1-CLTA [1] it was 1 µM; in the assay on WPMY1-TUBA1B-RELA [10], not above 0.3 µM. Also, the phenotypically active in the assay on A549-CANX-COX4, in the assay with A549-TP53BP1-CLTA, with HepG2-ACTB-RAB5A, in the assay on HepG2-CANX-COX4, with HepG2-GM130-SQSTM1 and in the assay with HepG2-TP53BP1-CLTA was 1 (active) throughout. The phenotypically active in the assay on HepG2-TUBA1B-RELA, with WPMY1-ACTB-RAB5A [2], in the assay with WPMY1-CANX-COX4 [3], with WPMY1-GM130-SQSTM1 [4], in the assay with WPMY1-TP53BP1-CLTA [5] and with WPMY1-TUBA1B-RELA [6] was 1 (active) in each case.

Values taken from the supplement of paper PMC7411054.
